Assay outcomes as filed in PubChem.
This is a sample that favours compounds with a hit; in the whole collection about 4.1% have one here.
DAX1 inh-1 = inhibitors of human orphan nuclear receptor DAX1 (NR0B1); P51843; HEK293 Gal4-DAX1 luciferase reporter, luminescence; actives 0.99% (n = 340,000); inhibition, % at 6.75 µM; AID 504766;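 active = inhibition above the mean over all tested compounds plus 3 SD, cut at about 4.2% in these data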;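 also: inhibition shows as a rise in luminescence from relieved DAX1 repression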
Target sequence (P51843 207-470 limits assumed): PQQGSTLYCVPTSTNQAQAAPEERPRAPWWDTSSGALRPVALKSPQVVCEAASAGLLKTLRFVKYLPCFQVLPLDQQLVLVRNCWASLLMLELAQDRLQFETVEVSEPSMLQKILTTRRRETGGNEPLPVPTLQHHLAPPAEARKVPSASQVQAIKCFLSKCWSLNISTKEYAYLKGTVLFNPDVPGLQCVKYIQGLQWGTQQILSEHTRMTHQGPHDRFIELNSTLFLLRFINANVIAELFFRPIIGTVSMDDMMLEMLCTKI
hcDAF-12 act = H. contortus DAF-12 activation, primary screen; activation, % at 6.8 µM; actives 1.4% (n = 370,000); AID 652067; HEK293 hcDAF-12 lit1-tk-luc reporter, luminescence; 0% DMSO, 100% Δ7-dafachronic acid;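 active = activation above the mean of all tested compounds plus 3 SD, cut at about 5.5% in these data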
ssDAF12 agonist = S. stercoralis DAF-12 activation, primary screen | HEK293 ssDAF-12/GRIP1 lit1-tk-luc reporter, luminescence; % of 3 µM dafachronic acid response | activation, % at 6.8 µM | actives 1% (n = 370,000);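 active = activation above the mean over all tested compounds plus 3 SD, cut at about 0.9% in these data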
DAX1 inh-2 = blocks DAX1 repression of SF-1 activated StAR promoter; HEK293T StAR-luciferase reporter, SF-1/DAX-1 repression relief; inhibition, % at 6.8 µM; actives 1.1% (n = 370,000);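 active = inhibition above the mean over all tested compounds plus 3 SD, cut at about 3.6% in these data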;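 also: higher inhibition means more luminescence from relief of DAX-1 repression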
hgDAF12 agonist = agonists of H. glycines DAF-12 nuclear receptor; AID 687014; HEK293 GAL4-hgDAF12 UAS-luciferase reporter, agonist luminescence; normalized to butyrate control; activation, % at 6.8 µM; actives 1.8% (n = 370,000);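 active = activation above a cutoff set at the mean of all screened compounds plus 3 SD, cut at about 10% in these data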
Each line names hits and unclear results; the compound was inactive in the other large screens.

CCCCNc1cccc2c1S(=O)(=O)N[C@@H](Cc1ccccc1)CO2	none (no result: DAX1 inh-1)
NC(=O)c1c(N)[nH]c(C(=O)c2ccccc2)c1-c1cccc2ccccc12	ssDAF12 agonist 1.0 (no result: DAX1 inh-1, DAX1 inh-2)
O=C(OCc1nc2ccccc2s1)c1ccccc1O	none
C=CCOc1ccc(/C=C/C(=O)OCC(=O)N2CCN(C(C)=O)CC2)cc1	none
CSc1ccccc1NC(=O)CN(C)Cc1c(O)ccc2ccccc12	hcDAF-12 act 6.2
O=C(NC1CCCCCC1)C1CCN(S(=O)(=O)c2cccc3cccnc23)CC1	DAX1 inh-1 6.1
CCOc1ccc(NC(=O)CN(C)C(=O)c2cc(S(=O)(=O)N3CCCCCC3)ccc2OC)cc1OCC	DAX1 inh-2 3.9
O=C(CCc1ccccc1)N[C@H]1[C@@H](O)CCC[C@]12C(=O)N(Cc1ccccc1)c1ccccc12	none (no result: DAX1 inh-1)
O=C(N[C@@H](Cc1cccnc1)C(=O)N1CCC[C@H]1C(=O)NC1CCCC1)c1ccc(Cl)c(Cl)c1	none (no result: DAX1 inh-1)
COC(=O)C(Cc1c[nH]c2ccccc12)NC(=O)C(C)C (stereo unspecified)	none
COc1ccccc1C(=O)NNC(=O)c1cccc([N+](=O)[O-])c1	none
O=S1(=O)CC2c3ccccc3CN2CN1CCc1ccccc1 (stereo unspecified)	none (no result: DAX1 inh-1)
CC(=O)N1[C@H](CO)[C@@H](c2ccccc2)[C@@H]1CN(C(=O)c1ccc(F)cc1)C(C)C	none (no result: DAX1 inh-1)
Clc1nc2ccccc2cc1-c1nnn(-c2ccccc2)n1	hcDAF-12 act 6.4
Cc1cc(C)n(-c2nnc3c4ccccc4n(C)c3n2)n1	hgDAF12 agonist 10.5
O=C(COC(=O)c1cccc(F)c1)Nc1cccc(S(=O)(=O)N2CCOCC2)c1	none
COC(=O)[C@]12C[C@H](CC(=O)NCc3cccc4ccccc34)C(=O)N(Cc3ccc(Cl)cc3Cl)C1=C[C@H](C(C)(C)C)O[C@@H]2C	none (no result: DAX1 inh-1)
CCCc1cc(C(=O)NCc2ccccc2)no1	none
CCN(CC)CCNC(=O)c1cccc(NC(=O)C(=O)c2ccccc2NC(C)=O)c1	hcDAF-12 act 5.9
Oc1ccc(C2CNCc3sccc32)cc1O (stereo unspecified)	ssDAF12 agonist 1.0
CC1(C)C/C(=N\O)C(C(O)c2cccc([N+](=O)[O-])c2)C(C)(C)N1 (stereo unspecified)	DAX1 inh-1 6.2
CCOC(=O)N/N=C/c1c[nH]c2ccccc12	hcDAF-12 act 6.2
CN(C)S(=O)(=O)c1ccc(N2CCCC2)c(C(=O)Nc2nc3ccc(F)cc3s2)c1	ssDAF12 agonist 0.9
CC(=O)Nc1ccc(NC(=O)c2nc(S(=O)(=O)Cc3cccc(C)c3)ncc2Cl)cc1	DAX1 inh-2 4.0
C/C(=N\NC(=S)NC(C)C)c1cccc([N+](=O)[O-])c1	none
COCc1nnc(NS(=O)(=O)c2ccc(C)cc2)s1	DAX1 inh-1 4.4
O=C(NNC1=C(C(=O)C(F)(F)F)CCC1)c1cccc(Cl)c1	DAX1 inh-1 5.2, hgDAF12 agonist 13
CCN1CCN(Cc2ccc(OCc3ccccc3)cc2)CC1	hgDAF12 agonist 13
C=CCc1c(C)nc(N2CCSCC2)[nH]c1=O	DAX1 inh-1 4.3
CCN(CC)c1ccc(-c2nn3c(-c4ccccc4Cl)nnc3s2)cc1	none (no result: DAX1 inh-1)
C/C(=N\NC(=O)c1cccc(F)c1)c1cccc(NC(=O)c2ccc(F)cc2)c1	none
O=C(C1=C(O)C(=O)N(CC2CCCO2)C1c1ccccc1[N+](=O)[O-])c1ccco1 (stereo unspecified)	ssDAF12 agonist 1.2
Cc1ccnc(NC(=O)Cn2cc([N+](=O)[O-])cn2)c1	hgDAF12 agonist 11
CCn1c(C)nc2cc(C(=O)NNC(=S)Nc3ccc(F)cc3)ccc21	DAX1 inh-2 3.7
COP(=O)(OC)c1nc(-c2cccc3ccccc23)oc1NCc1ccccc1	DAX1 inh-1 4.6
COc1ccccc1Cc1c(-c2cccc(Br)c2)nc2ccc(C)cn12	ssDAF12 agonist 1.2, hgDAF12 agonist 12 (no result: DAX1 inh-1)
O=C(/C=C/c1ccccc1)Nc1cc(S(=O)(=O)N2CCOCC2)ccc1N1CCOCC1	DAX1 inh-1 4.5
CN1CCN(C(=O)/C=C/c2ccc3c(c2)OCO3)CC1	none
COc1ccc(C(=O)NCCS(=O)(=O)N2CCCCCC2)cc1	none
CCOC(=O)c1cc(NC(=O)c2ccc(C)cc2)c(=O)oc1C(F)(F)F	none
Cc1cc(NC(=O)CSc2nc(N)c(NC(=O)c3ccco3)c(=O)[nH]2)no1	DAX1 inh-1 7.5
COC(=O)c1ccccc1NC(=O)C1CC=CCC1C(=O)O (stereo unspecified)	none
O=C(c1ccc(F)cc1)C1CCN(c2ncnc3sccc23)CC1	none (no result: DAX1 inh-1, DAX1 inh-2)
